Test results taken from PubChem BioAssay (NCATS).
Activity calls are given as the source filed them. Calls follow the shape of the dose curve; as a rule, active = well fitted inhibition curve with a large enough effect; inconclusive = small, poorly fitted or top-dose-only effect; inactive = flat fitted curve, though single readings scatter.

The compounds below were run on Nanoluciferase (engineered Oplophorus gracilirostris luciferase) (assay: Primary Nanoluciferase (NLuc) qHTS assay for identification of artifact compounds. (AID 1845222;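 also: 0% = DMSO and -100% = no enzyme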)). Details: NLuc-conditioned medium, Nano-Glo luminescence, 5 min; series mostly up to 54.1 µM; activity, negative = inhibition: at the top concentration.
How it was run: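 Concentration-response data were obtained by luminescence after 5 min with Nano-Glo substrate at 1:100. The enzyme was diluted S16 NLuc-expressing cell medium, preincubated with compound for 15 min at RT. Curves were fitted with a 4-parameter Hill model.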

Row | SMILES | activity, negative = inhibition
1 | CC1(C)[C@H]2C[C@H](C/C=C\CCCC(=O)O)[C@@H](NC(=O)c3csc4ccc(O)cc34)[C@@H]1C2 | -10.6% (inactive)
2 | Cc1cc(C)c2nc(-c3ccccn3)cc(C(=O)Nc3ccc(S(=O)(=O)Nc4onc(C)c4C)cc3)c2c1 | -15.4% (inactive)
3 | C=C1CC[C@H]2[C@@](C)(CCC(OC3OC(CO)C(O)C(O)C3O)[C@@]2(C)CO)C1C(=O)CC1=CCOC1=O (stereo not given in full) | -1.83% [at 25.7 µM] (inactive)
4 | CC1(C)CC[C@]2(C(=O)O)CC[C@]3(C)C(=CCC4[C@@]5(C)CC[C@H](O)C(C)(C)C5CC[C@]43C)C2C1 (stereo not given in full) | -0.828% [at 25.7 µM] (inactive)
5 | O=C(N[C@@H]1CC[C@@H](c2cccc(F)c2F)CN(CC(F)(F)F)C1=O)N1CCC(n2c(=O)[nH]c3ncccc32)CC1 | 2.27% (inactive)
6 | CCC(=O)OCC(=O)[C@@]1(OC(=O)CC)[C@@H](C)C[C@H]2[C@@H]3CCC4=CC(=O)C=C[C@]4(C)[C@@]3(F)[C@@H](O)C[C@@]21C | 4.81% (inactive)
7 | CN1CCN(C(=O)c2cc3cc(Cl)ccc3[nH]2)CC1 | 4.41% (inactive)
8 | C=C1C(OC(C)=O)CCC2(C)CC3(O)OC(=O)C(C)=C3CC12 (stereo not given) | -4.77% (inactive)
9 | CC1(C)CC[C@]2(C(=O)O[C@@H]3O[C@H](CO)[C@@H](O)[C@H](O)[C@H]3O)CC[C@]3(C)C(=CCC4[C@@]5(C)CC[C@H](O[C@H]6O[C@H](CO)[C@@H](O)[C@H](O[C@@H]7O[C@H](CO)[C@@H](O)[C@H](O)[C@H]7O)[C@H]6O)C(C)(C)C5CC[C@]43C)[C@@H]2C1 (stereo not given in full) | -0.923% [at 11.6 µM] (inactive)
10 | CC1CC(=O)[C@]2(O)C(C(=O)OCCc3ccc(O)c(O)c3)=CO[C@@H](O[C@@H]3O[C@H](CO)[C@@H](O)[C@H](O)[C@H]3O)[C@H]12 (stereo not given in full) | -1.99% [at 25.7 µM] (inactive)
